# Data published in PubChem BioAssay (NCI).
# This is part of a sample that, as a whole, favours compounds with a hit. Of some 83,000 tested, about 20% had one in any assay.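 96-well plates, one dose, 48 hours. Percent growth reported; active if below 10.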 Values without a mark were called inactive. Activity calls are given as the source filed them.
# Assays:
# Test in all cases: NCI-60 one-dose screen, 48 h (100 = growth as untreated, 0 = no growth, -100 = all killed)
# Conditions in all cases: 10 µM unless noted
# [1] = test system: T-47D breast
# [2] = test system: BT-549 breast
# [3] = test system: MDA-MB-435 melanoma
# [4] = test system: SW-620 colon
# [5] = test system: MCF7 breast
# [6] = test system: HCT-116 colon
# [7] = test system: HCC-2998 colon
# [8] = test system: KM12 colon
SMILES,growth [1],growth [2],growth [3],growth [4],growth [5],growth [6],growth [7],growth [8]
COc1ccc(-c2nn(-c3ccccc3)cc2/C=C/C(=O)OCc2cn(-c3ccc(F)c(Cl)c3)nn2)cc1,48.3%,101%,65.3%,100%,71%,84.8%,98.7%,93.9%
O=C(C[C@@H](C(=O)NCc1cccc(C(F)(F)F)c1)N1C(=O)[C@@H](N2C(=O)OC[C@@H]2c2ccccc2)[C@H]1/C=C/c1ccccc1)NC1CCN(Cc2ccccc2)CC1,50.8%,74.2%,66.8%,59.8%,7.27% (active),30.4%,59.9%,59.4%
Cc1ccc(C2CC3c4ccccc4C2C2CCCCN32)cc1 (stereo not given),83.6%,57.4%,97.8%,106%,95.7%,95.1%,93.1%,
COc1ccc(C(=O)/C=C/c2c(Cl)c3c(c(OC)c2Cl)OCC(=O)N3)cc1,25.1%,-14.8% (active),7.18% (active),17.7%,14.9%,11.4%,41.8%,15.9%
C=C1CC2(OC1=O)C(=O)N(CCCCCCCN1C(=O)C3(CC(=C)C(=O)O3)c3ccccc31)c1ccccc12 (stereo not given),22.5%,35.2%,6.35% (active),-49.8% (active),-4.01% (active),-21.8% (active),82.5%,73.6%
Clc1nc(Cl)c2c3c(sc2n1)CCCC3,38.4%,13.3%,49.3%,34.3%,30.7%,12.5%,97.6%,74.2%
CCN(CC)CC(C)Nc1ccc([N+](=O)[O-])c2sc3ccccc3c(=O)c12 (stereo not given),31.2%,60.4%,24.1%,19.1%,7.9% (active),24.5%,41.3%,29.2%
O=C1/C(=C/c2ccccc2)CN(CCC(=O)N2C/C(=C\c3ccccc3)C(=O)/C(=C/c3ccccc3)C2)C/C1=C\c1ccccc1,26.6%,56.3%,-40.7% (active),7.07% (active),-2.24% (active),-60.6% (active),26.7%,10.1%
Nc1c(C(=O)Nc2cccc3c2OCCO3)sc2nc3c(cc12)C(=O)CCC3,36.5%,62.7%,-60.4% (active),25.2%,18.6%,33.8%,46.6%,23.4%
COc1ccc(C2CC(=O)Nc3c2c(C)nn3-c2nc3ccccc3[nH]2)cc1 (stereo not given),111%,113%,99.9%,48.2%,91.6%,108%,112%,30.4%
COc1ccc(-c2csc(NC(=O)CN3CCN(c4cc5c(cc4F)c(=O)c(C(=O)O)cn5C4CC4)CC3)n2)cc1,16.6%,9.62% (active),14.4%,16%,12.8%,9.62% (active),36.4%,15.3%
NC(=S)N/N=C/c1ccc(OCc2ccccc2)cc1,20.8%,58.4%,74%,66.2%,52.1%,52.5%,79.2%,84.6%
Oc1ccccc1N=Cc1c(O)ccc2ccccc12,63%,54.5%,79.1%,85.7%,70.4%,70.6%,92.4%,59.1%
O=C1CCc2c(sc3[nH]c(=S)n(Cc4ccccc4)c(=O)c23)C1,6.69% (active),10.6%,15%,15.4%,15.8%,6.51% (active),23.9%,5.93% (active)
COc1ccc2nc3cc(Cl)ccc3c(N3CCN(c4ccnc(N5CCOCC5)n4)CC3)c2c1,-37.9% (active),93.1%,57%,3.94% (active),-82% (active),1.63% (active),12.9%,53.2%
O=c1c2c3c(sc2n2c(CCl)nnc2n1Cc1ccccc1)CCCC3,-69.9% (active),-93.5% (active),-64.5% (active),-82.9% (active),-79.9% (active),-56.2% (active),-69.3% (active),-69.6% (active)
CCOC(=O)c1c2ncccc2n2c(=O)n(-c3ccc(Cl)cc3)nnc12,61.1%,43.6%,49.7%,105%,76.6%,86.9%,90.3%,70.7%
NC(CC(=O)O)C(=O)OCc1ccccc1 (stereo not given),83.8%,108%,86.3%,107%,104%,96.9%,104%,106%
O=C(CN1CCN(c2cc3c(cc2F)c(=O)c(C(=O)O)cn3C2CC2)CC1)Nc1nc(-c2ccccc2)cs1,72.8%,73.7%,86.6%,91.7%,86.8%,81.2%,92.6%,89.6%
O=C(O)c1cccc2c1-c1ccccc1C2=O,93.1%,85.8%,97.7%,95.7%,92.3%,92.6%,99%,97.9%
N=S(=O)(NC(=O)c1ccc(Cl)cc1Cl)c1ccc(Br)s1 (stereo not given),103%,99.5%,96.2%,80.9%,91.5%,80.6%,102%,88.5%
CN1CCN(Cc2ccc(NC(=O)c3cncc(C#Cc4c(N)ncc5ccc(C#N)cc45)c3)cc2C(F)(F)F)CC1,65%,92.3%,-93.8% (active),-69.2% (active),-69.7% (active),-22% (active),78.5%,-41.8% (active)
CN(C)c1ccc(/C=C(\C#N)c2nc3ccccc3s2)cc1,89.4%,72.9%,89.1%,112%,89%,96.8%,106%,108%
Nc1nc(SCc2ccccc2)c2ncn(C3CCCC3)c2n1,98.7%,116%,104%,102%,91.7%,107%,107%,113%
COc1ccc(C/C(C)=C(\c2ccc(Cl)cc2)c2ccc(OCCN3CCCCCC3)cc2)cc1,56.8%,94.9%,88.7%,58.4%,62.7%,56.5%,83.1%,73.9%
COc1ccc(/C=C2\N=C3SC=C(N)N3C2=O)cc1,9.75% (active),11.8%,9.59% (active),21.9%,13.4%,-6.91% (active),40.9%,46.9%
Cl/C(=N\Nc1ccccc1)c1ccccc1,89.9%,98.8%,80.6%,105%,87.4%,102%,102%,
O=[N+]([O-])c1cccc(C2CC(c3ccccc3)=Nc3ccccc3S2)c1 (stereo not given),84.9%,78.5%,112%,25.6%,16.2%,47.9%,108%,35.7%
COc1cc2c(c(OC)c1OC)-c1ccc(N=NC(N)=S)c(=O)cc1[C@@H](NC(C)=O)CC2,62.2%,-37.5% (active),0.0927% (active),17.3%,8.57% (active),-28.4% (active),-13.6% (active),-31.1% (active)
